Experimental data: PubChem BioAssay AID1159580 (chemical genetic matrix, 2015)
Values joined by “and” are separate entries in the source; they are usually repeats but may differ in a detail not shown here. Equal entries are not always repeated. Out of some 5,500 compounds screened, about 2,000 (36%) were called active. Another 18% or so got no clear call; they are omitted. No stated cut-off is given here; in the data, active means normalized growth mostly below about 0.91 (no sharp cut-off); inconclusive means no clear call, values can overlap the other calls; inactive means mostly above about 0.92. The list shows a part of the results.

Assay: chemical genetic growth profiling, strain panel (AID 1159580);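 further: tested at 20 µM; growth read once vehicle control cultures reached saturation at 30 °C; 1 = growth at the plate median or of vehicle wells; lower values mean less growth of the strain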
Conditions: S. cerevisiae deletion strains, growth OD

Measured: normalized growth

ClC(Cl)=C(c1ccc(Cl)cc1)c1ccc(Cl)cc1
inactive: locus YAL013W, strain DEP1, hits give low values 0.976 | locus YAL021C, strain ccr4, hits give low values 0.995 | locus YAL026C, strain drs2, hits give low values 0.999 | locus YAL030W, strain snc1, hits give low values 0.982 | locus YBL061C, strain skt5, hits give low values 0.985 | locus YBR009C, strain hhf1, hits give low values 0.987 | locus YBR021W, strain FUR4, hits give low values 1 | locus YBR023C, strain chs3, hits give low values 0.983 | locus YBR171W, strain sec66, hits give low values 0.986 | locus YBR229C, strain ROT2, hits give low values 0.957 | locus YBR231C, strain swc5, hits give low values 0.976 | locus YBR279W, strain paf1, hits give low values 0.994 | locus YCL011C, strain gbp2, hits give low values 1 | locus YCL016C, strain dcc1, hits give low values 0.993 | locus YCL029C, strain bik1, hits give low values 0.941 | locus YCL061C, strain MRC1, hits give low values 0.983 | locus YCL069W, strain vba3, hits give low values 0.995 | locus YCR088W, strain abp1, hits give low values 0.998 | locus YDL005C, strain med2, hits give low values 0.979 | locus YDL035C, strain GPR1, hits give low values 0.971 | locus YDL040C, strain nat1, hits give low values 0.994 | locus YDL074C, strain BRE1, hits give low values 1.04 | locus YDL101C, strain DUN1, hits give low values 0.948 | locus YDL134C, strain PPH21, hits give low values 0.967 | locus YDL185W, strain tfp1, hits give low values 0.964 | locus YDL192W, strain arf1, hits give low values 0.958 | locus YDR001C, strain nth1, hits give low values 0.998 | locus YDR069C, strain doa4, hits give low values 0.985 | locus YDR101C, strain arx1, hits give low values 0.963 | locus YDR137W, strain rgp1, hits give low values 1.04 | locus YDR150W, strain NUM1, hits give low values 0.945 | locus YDR159W, strain sac3, hits give low values 0.986 | locus YDR162C, strain NBP2, hits give low values 0.95 | locus YDR195W, strain ref2 1 | locus YDR297W, strain sur2, hits give low values 0.995 | locus YDR318W, strain mcm21, hits give low values 0.961 | locus YDR334W, strain swr1, hits give low values 0.986 | locus YDR335W, strain msn5, hits give low values 0.992 | locus YDR388W, hits give low values 0.949 | locus YDR392W, strain spt3, hits give low values 0.967 | locus YDR502C, strain sam2, hits give low values 0.95 | locus YEL003W, strain gim4, hits give low values 0.997 | locus YEL037C, strain rad23, hits give low values 1.01 | locus YEL061C, strain CIN8 (second series), hits give low values 0.996 | locus YEL061C, strain CIN8, hits give low values 0.966 | locus YER015W, strain faa2, hits give low values 0.983 | locus YER016W, strain bim1, hits give low values 1 | locus YER110C, hits give low values 0.946 | locus YER111C, strain swi4, hits give low values 0.991 | locus YER155C, strain BEM2 (second series), hits give low values 0.983 | locus YER155C, strain BEM2, hits give low values 0.927 | locus YFR010W, strain ubp6, hits give low values 0.989 | locus YGL078C, strain dbp3, hits give low values 0.951 | locus YGL086W, strain mad1, hits give low values 0.955 | locus YGL167C, strain pmr1, hits give low values 0.994 | locus YGL173C, strain kem1, hits give low values 0.994 | locus YGL227W, strain vid30, hits give low values 0.995 | locus YGL240W, strain doc1, hits give low values 0.991 | locus YGL248W, strain PDE1, hits give low values 0.959 | locus YGL253W, strain hxk2, hits give low values 0.993 | locus YGR078C, strain PAC10, hits give low values 0.974 | locus YGR135W, strain pre9, hits give low values 0.966 | locus YGR229C, strain SMI1, hits give low values 0.998 | locus YGR252W, strain gcn5, hits give low values 1.03 | locus YHR013C, strain ard1, hits give low values 0.998 | locus YHR027C, strain rpn1, hits give low values 0.989 | locus YHR030C, strain SLT2, hits give low values 0.95 and 1.05 | locus YHR079C, strain IRE1 (second series), hits give low values 0.951 | locus YHR079C, strain IRE1, hits give low values 1.03 | locus YHR094C, strain hxt1, hits give low values 0.948 | locus YHR129C, strain ARP1, hits give low values 0.963 | locus YHR142W, strain chs7, hits give low values 0.986 | locus YHR200W, strain rpn10, hits give low values 0.951 | locus YIL066C, strain RNR3, hits give low values 0.929 | locus YIL073C, strain SPO22, hits give low values 0.941 | locus YIL125W, strain kgd1, hits give low values 0.948 | locus YIR030C, strain dcg1, hits give low values 0.944 | locus YJL092W, strain hpr5, hits give low values 0.999 | locus YJL095W, strain BCK1 (second series), hits give low values 0.995 | locus YJL095W, strain BCK1, hits give low values 0.961 and 1.05 | locus YJL115W, strain asf1, hits give low values 0.991 | locus YJL129C, strain trk1, hits give low values 0.964 | locus YJL134W, strain LCB3, hits give low values 0.961 | locus YJL154C, strain vps35, hits give low values 0.998 | locus YJL164C, strain tpk1, hits give low values 0.979 | locus YJL166W, strain qcr8, hits give low values 0.975 | locus YJL168C, strain set2, hits give low values 0.949 | locus YJL187C, strain SWE1 (second series), hits give low values 0.958 | locus YJL187C, strain SWE1, hits give low values 0.995 | locus YJR043C, strain POL32, hits give low values 0.966 | locus YJR066W, strain TOR1, hits give low values 0.975
active: locus YER167W, strain BCK2, hits give low values 0.887
